The panel holds about 83,000 compounds, 20% with a hit somewhere; the sample as a whole holds those more often.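 Negative percent growth values reflect cell death: -40 means 40% of the cells present at the start died, and -100 means all died.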 A number with no mark means an inactive call. The source made the active and inactive calls. The calls were made as follows: active = growth percent below 10; inactive = the rest.

Data on eight compounds can be found in PubChem BioAssay (NCI).

Among the test systems are SR leukemia; RPMI-8226 leukemia; OVCAR-8 ovarian; OVCAR-5 ovarian; OVCAR-4 ovarian; SK-OV-3 ovarian; IGROV1 ovarian; OVCAR-3 ovarian; HS 578T breast; NCI/ADR-RES ovarian; T-47D breast; BT-549 breast; MDA-MB-435 melanoma; SW-620 colon; MCF7 breast; HCT-116 colon; HCC-2998 colon; KM12 colon.
Common to all, as to assay: NCI-60 one-dose screen, 48 h (100 = growth as untreated, 0 = no growth, -100 = all killed)
Conditions in all cases: 10 µM unless noted

Turning to `CC(=O)c1ccc(Nc2nc(SCC(C)C)nc(-c3ccc(F)cc3)c2C#N)cc1`, the growth with SR leukemia is 102%; with RPMI-8226 leukemia, 118%; in the assay on OVCAR-8 ovarian it was 101%; in the assay on OVCAR-5 ovarian, 113%; in the assay on OVCAR-4 ovarian, 115%; with SK-OV-3 ovarian it was 114%. Further, the growth with IGROV1 ovarian is 111%; in the assay on OVCAR-3 ovarian, 115%; in the assay on HS 578T breast, 122%; with NCI/ADR-RES ovarian, 110%; in the assay with T-47D breast it was 106%; with BT-549 breast, 110%. For the same compound, the growth in the assay with MDA-MB-435 melanoma was 111%; in the assay with SW-620 colon, 110%; in the assay with MCF7 breast, 114%; in the assay on HCT-116 colon it was 108%; in the assay on HCC-2998 colon, 119%; in the assay on KM12 colon, 104%.
In the case of `CCn1c(SCC(=O)Nc2cccc(C(=O)/C=C/c3ccccc3Cl)c2)nc2ccccc2c1=O`, the growth is 52.2% in the assay with SR leukemia; 6.75% (active) with RPMI-8226 leukemia; 98.9% in the assay with OVCAR-8 ovarian; 97.7% in the assay with OVCAR-5 ovarian; 86% with OVCAR-4 ovarian; 106% in the assay on SK-OV-3 ovarian. Also, the growth with IGROV1 ovarian is 65.7%; with OVCAR-3 ovarian, 69.1%; in the assay on HS 578T breast it was 92.2%; in the assay with NCI/ADR-RES ovarian it was 93.4%; in the assay with T-47D breast, 81.3%; with BT-549 breast, 105%. In addition, the growth in the assay on MDA-MB-435 melanoma was 98.6%; in the assay with SW-620 colon it was 72.8%; in the assay with MCF7 breast, 17.1%; with HCT-116 colon, -26.3% (active); in the assay on HCC-2998 colon, 91%; with KM12 colon, 85.3%.
`CN1CCN(Cc2ccc(NC(=O)c3cncc(C#Cc4cnc5ccc(N6CCN(C)CC6)nn45)c3)cc2C(F)(F)F)CC1`: the growth with SR leukemia is -52.2% (active); with RPMI-8226 leukemia it was -13.9% (active); in the assay on OVCAR-8 ovarian it was -81.8% (active); in the assay with OVCAR-5 ovarian, 61.4%; in the assay with OVCAR-4 ovarian, 10.9%; in the assay with SK-OV-3 ovarian, 92%. Moreover, the growth is -37.2% (active) with IGROV1 ovarian; -76.9% (active) in the assay with OVCAR-3 ovarian; -23.1% (active) in the assay on HS 578T breast; -31.3% (active) with NCI/ADR-RES ovarian; 110% in the assay on T-47D breast; 73% with BT-549 breast. Further, the growth in the assay on MDA-MB-435 melanoma is -87.5% (active); with SW-620 colon, -74.9% (active); in the assay with MCF7 breast, -76.2% (active); in the assay on HCT-116 colon, -20.1% (active); in the assay with HCC-2998 colon, 54.8%; in the assay on KM12 colon it was -78.8% (active).
For `O=C(/C=C/c1ccc(F)cc1)c1ccc(O)cc1`, the growth is 24.4% with SR leukemia; 23.9% with RPMI-8226 leukemia; 98.4% in the assay with OVCAR-8 ovarian; 103% with OVCAR-5 ovarian; 106% with OVCAR-4 ovarian; 110% with SK-OV-3 ovarian. The growth in the assay on IGROV1 ovarian was 114%; with OVCAR-3 ovarian, 83.6%; in the assay on HS 578T breast, 107%; in the assay with NCI/ADR-RES ovarian, 106%; with T-47D breast, 93.9%; with BT-549 breast, 103%. In addition, the growth in the assay with MDA-MB-435 melanoma is 67%; in the assay with SW-620 colon, 81.4%; in the assay on MCF7 breast it was 30.3%; in the assay with HCT-116 colon, -44.1% (active); in the assay with HCC-2998 colon it was 112%; in the assay with KM12 colon, 59.3%.
As for `Cc1ccc(C2=NN(C)C(=O)C3(CCCC3)C2)cc1`, the growth was 113% in the assay on SR leukemia; 111% with RPMI-8226 leukemia; 102% in the assay with OVCAR-8 ovarian; 102% with OVCAR-5 ovarian; 106% in the assay on OVCAR-4 ovarian; 110% in the assay on SK-OV-3 ovarian. Moreover, the growth in the assay with IGROV1 ovarian was 110%; in the assay on OVCAR-3 ovarian, 110%; in the assay on HS 578T breast, 109%; with NCI/ADR-RES ovarian it was 102%; with T-47D breast, 102%; with BT-549 breast it was 117%. The growth in the assay with MDA-MB-435 melanoma is 107%; in the assay with SW-620 colon, 103%; in the assay on MCF7 breast it was 89.8%; with HCT-116 colon, 104%; in the assay on HCC-2998 colon, 110%; in the assay with KM12 colon it was 104%.
Regarding `Nc1ncc(-c2ccc3ncnc(Nc4cccc(Cl)c4F)c3c2)cn1`, the growth in the assay with SR leukemia is 66.3%; in the assay with RPMI-8226 leukemia it was 47.6%; in the assay with OVCAR-8 ovarian, 64.3%; in the assay on OVCAR-5 ovarian, 47.8%; with OVCAR-4 ovarian, 69.5%; in the assay with SK-OV-3 ovarian it was 0% (active). In addition, the growth in the assay on IGROV1 ovarian was 11.4%; in the assay with OVCAR-3 ovarian, 57.2%; in the assay on HS 578T breast, 35%; in the assay with NCI/ADR-RES ovarian, 59.3%; in the assay with T-47D breast, 23.8%; in the assay with BT-549 breast it was 61.3%. Moreover, the growth with MDA-MB-435 melanoma was 80.4%; in the assay on SW-620 colon, 91.1%; in the assay on MCF7 breast, 38.2%; in the assay on HCT-116 colon, 96.4%; in the assay on HCC-2998 colon, 56.5%; in the assay with KM12 colon it was 89.6%.
As for `Cc1c(F)cc(C(N)=O)cc1NCC(=O)Nc1ccc([N+](=O)[O-])cc1`, the growth is 107% in the assay on SR leukemia; 110% in the assay on RPMI-8226 leukemia; 99.8% in the assay on OVCAR-8 ovarian; 89.5% with OVCAR-5 ovarian; 67.8% with OVCAR-4 ovarian; 106% in the assay on SK-OV-3 ovarian. Moreover, the growth in the assay with IGROV1 ovarian was 80.1%; in the assay on OVCAR-3 ovarian it was 96.7%; in the assay with HS 578T breast, 88.4%; in the assay on NCI/ADR-RES ovarian it was 96.6%; in the assay on T-47D breast it was 102%; with BT-549 breast it was 98%. Besides, the growth is 99.8% in the assay with MDA-MB-435 melanoma; 92.9% in the assay on SW-620 colon; 87.1% in the assay on MCF7 breast; 99.9% in the assay on HCT-116 colon; 105% with HCC-2998 colon; 98.6% in the assay on KM12 colon.
Consider `CS(=O)(=O)c1ccc(-n2cc(/C=N/O)c(-c3ccccc3)n2)cc1`, for which the growth in the assay on SR leukemia is 30.3%; with RPMI-8226 leukemia, 70.9%; in the assay with OVCAR-8 ovarian, 84.2%; with OVCAR-5 ovarian, 98.6%; in the assay with OVCAR-4 ovarian, 77.6%; in the assay on SK-OV-3 ovarian, 109%. Moreover, the growth with IGROV1 ovarian was -26.2% (active); in the assay with OVCAR-3 ovarian, 94.4%; in the assay with HS 578T breast it was 95.4%; with NCI/ADR-RES ovarian, 84.4%; with T-47D breast it was 59.1%; with BT-549 breast, 60.7%. The growth in the assay with MDA-MB-435 melanoma is 85.9%; in the assay on SW-620 colon, 104%; in the assay on MCF7 breast, 21.5%; in the assay with HCT-116 colon it was 92.1%; in the assay on HCC-2998 colon, 95.4%; in the assay with KM12 colon it was 96.9%.
